Screens: PubChem, NMMLSC
RGS7-Gao: regulators of human RGS7-Galphao interaction. Multiplexed bead flow cytometry, RGS7-Galphao binding; actives lie on both sides. binding response (% of control), % at 10 µM. 220,000 tested, 0.35% active; in the data active = binding response below about 49% or above about 150%; inconclusive = no clear call, values can overlap the other calls; inactive = in between;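 also: fluorescent Galphao held in activated GDP-AlF4 state binding bead-coupled RGS7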
Target sequence (P09471 whole entry, looked up): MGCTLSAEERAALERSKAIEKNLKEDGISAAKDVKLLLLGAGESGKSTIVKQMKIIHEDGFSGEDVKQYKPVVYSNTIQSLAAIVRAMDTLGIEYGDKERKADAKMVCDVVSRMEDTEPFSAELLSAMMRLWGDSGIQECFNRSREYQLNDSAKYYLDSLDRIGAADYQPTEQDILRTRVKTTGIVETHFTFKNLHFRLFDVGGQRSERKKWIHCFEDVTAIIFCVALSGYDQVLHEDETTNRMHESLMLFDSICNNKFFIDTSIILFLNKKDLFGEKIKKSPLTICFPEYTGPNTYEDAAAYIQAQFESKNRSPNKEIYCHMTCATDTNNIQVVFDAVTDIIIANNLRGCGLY
RGS16-Gao HTS: modulates binding between human RGS16 and Galphao | binding response (% of control), % at 10 µM | 220,000 tested, 0.38% active | O15492+P09471 | bead-based flow cytometry RGS16-Galphao binding, fluorescence; actives lie on both sides;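 also: Galphao activated by GDP with aluminum fluoride before binding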
GSH bead fluor: compound fluoresces at 488/530 nm on GSH beads; GSH beads flow cytometry, compound fluorescence 488/530 nm; hits give high values; fluorescence (KMESF) at 10 µM; 190,000 tested, 0.25% active; AID 1776; in the data active = fluorescence above about 89;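 also: glutathione beads carrying GST-tagged Bcl family fusion proteins plus one bare bead set; values are compound well signal with DMSO vehicle wells as background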
Avidin bead fluor: avidin bead compound fluorescence profile; fluorescence (KMESF) at 10 µM; 220,000 tested, 0.38% active; Avidin beads, compound fluorescence 488/530 nm, flow cytometry; hits give high values; in the data active = fluorescence above about 47
RGS4-Gao reg: modulates binding of RGS4 to human Galphao. Multiplexed bead flow cytometry; actives lie on both sides. binding response (% of control), % at 10 µM. 220,000 tested, 0.33% active. AID 1415; in the data active = binding response below about 49% or above about 150%; inactive = in between;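 also: fluorescent Galphao activated with aluminum fluoride binding bead-coupled RGS4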
RGS8-Gao: human RGS8-Galphao interaction regulation | P09471 | multiplexed bead flow cytometry, RGS8-Galphao binding; actives lie on both sides | response (percent of control binding), % at 10 µM | 220,000 tested, 0.34% active | AID 1423; in the data active = response below about 60% or above about 140%; inactive = in between;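 also: Galphao activated as the GDP aluminium fluoride complex binding bead-coupled RGS8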
RGS4-Gao HTS: modulates binding between human RGS4 and Galphao. shares compounds with RGS16-Gao HTS. multiplexed bead flow cytometry, RGS–Galpha-o binding. RGS4–Galpha-o binding response, % at 10 µM. 1,600 tested, 99% active. AID 1504;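 also: fluorescently labeled Galpha-o bound to GDP with aluminium fluoride binding biotinylated RGS beads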
Target sequence (P09471 whole entry, looked up): as above
Target sequence (P49798 whole entry, looked up): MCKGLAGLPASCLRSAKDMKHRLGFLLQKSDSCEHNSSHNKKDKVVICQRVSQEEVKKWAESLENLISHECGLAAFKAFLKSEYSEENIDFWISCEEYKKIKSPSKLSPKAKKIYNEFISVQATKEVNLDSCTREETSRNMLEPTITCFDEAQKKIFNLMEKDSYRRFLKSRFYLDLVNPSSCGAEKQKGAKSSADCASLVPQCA
Biotin-avidin: interferes with biotinylated probe binding to avidin beads | shares compounds with RGS16-Gao HTS | streptavidin beads, fluorescein-biotin binding, flow cytometry | inhibition, % at 10 µM | 1,700 tested, under 10 active;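 active = inhibition above 50%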;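 also: median green fluorescence of gated singlet beads compared with DMSO control wells; 0% = DMSO wells and 100% = complete loss of bead fluorescence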
RGS8-Gao confirm: confirmation of regulators of human RGS8-Galphao interaction; shares compounds with RGS16-Gao HTS; binding response (% of control), % at 10 µM; bead-based flow cytometry RGS8-Galphao binding, fluorescence; actives lie on both sides; 1,700 tested, 3% active; in the data active = binding response below about 72% or above about 130%; inactive = in between;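 also: Galphao activated as GDP AlF4 complex before binding bead RGS8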
RGS7-Gao single: RGS7-Galphao interaction regulation, single point confirmation | shares compounds with RGS16-Gao HTS | bead-based flow cytometry RGS7-Galphao binding; actives lie on both sides | 1,700 tested, 7.8% active | AID 1837 | response (percent of control binding), % at 10 µM; in the data active = response below about 75% or above about 130%; inactive = in between;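 also: fluorescent Galphao activated with GDP and aluminum fluoride binding bead-coupled RGS7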
RGS16-Gao single: RGS16-Galphao interaction regulation, single point confirmation; shares compounds with RGS16-Gao HTS; bead-based flow cytometry, RGS16-Galphao binding; actives lie on both sides; response (% of control binding), % at 10 µM; 1,700 tested, 4% active; in the data active = response below about 74% or above about 130%; inactive = in between;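 also: Galphao activated as the GDP aluminium fluoride complex binding bead-coupled RGS16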
RGS4-Gao confirm: confirmation of regulators of human RGS4-Galphao interaction | shares compounds with RGS16-Gao HTS | binding response (% of control), % at 10 µM | 1,700 tested, 4% active | RGS4-Galphao binding, multiplexed bead flow cytometry; actives lie on both sides; in the data active = binding response below about 74% or above about 130%; inactive = in between
RGS19-Gao single: confirmation of regulators of human RGS19-Galphao interaction; shares compounds with RGS16-Gao HTS; bead-based flow cytometry RGS19-Galphao binding; actives lie on both sides; response (percent of control binding), % at 10 µM; 1,700 tested, 5% active; AID 1841; in the data active = response below about 50% or above about 160%; inactive = in between;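 also: 100% = no compound control and 0% = blank background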
Starred values were filed as active, the others as inactive; ? = inconclusive; . = not tested or not shown; [ ] = dose if it differs, or a comment. Most compounds without a hit are left out; they make up all but 1.2% or so of the library. Unless noted, no rule for the calls is given here.

SMILES	RGS7-Gao	RGS16-Gao HTS	GSH bead fluor	Avidin bead fluor	RGS4-Gao reg	RGS8-Gao	RGS4-Gao HTS	Biotin-avidin	RGS8-Gao confirm	RGS7-Gao single	RGS16-Gao single	RGS4-Gao confirm	RGS19-Gao single
O=C(Cn1nnc2ccccc21)N1CCCCC1	106.4	127.7	13	12	104.6	107.7	.	.	.	.	.	.	.
COc1ccccc1/C=N/NC(=O)c1ccc(-c2ccccc2)cc1	114.4	190.9*[activator]	13	17	117.4	122.6	117.4*	1.8	95.2	61.3*	77.2	75.6	60.9
CCN(CC)CCCNC(=O)CSc1nc(-c2ccc(F)cc2)cc(C(F)(F)F)n1	92.1	95.2	11	10	85.6	94.2	.	.	.	.	.	.	.
CSc1ncccc1C(=O)NC(C)C1CC2CCC1C2 (centres undefined)	99.5	113.8	17	11	99.2	107.7	.	.	.	.	.	.	.
CCCCN=Cc1c(C)[nH]n(-c2ccccc2)c1=S	110.2	105.2	14	11	104.5	101.7	.	.	.	.	.	.	.
COCC(=O)N(Cc1cc2ccc(C)cc2[nH]c1=O)c1ccc(OC)cc1	87.1	-28.2*	7	8	86.4	77.9	86.4*	-0.4	103.7	100.1	102.3	99.5	102.8
COc1ccc(N2CCN(C(c3cc4cc(C)ccc4[nH]c3=O)c3nnnn3Cc3ccccc3)CC2)cc1 (centres undefined)	.	.	40	.	.	.	.	1.9	98.5	99.7	98.2	100.0	98.3
NC(=O)[C@@H]1CCNc2c(I)cc([N+](=O)[O-])cc2C(=O)N[C@@H](CCC(=O)O)C(=O)N[C@@H](CO)C(=O)N1	98.7	403.8*[activator]	25	10	108.4	133.8	108.4*	.	.	.	.	.	.
Cc1onc(-c2ccccc2Cl)c1C(=O)Nc1ccc(Cl)cn1	?	110.4	.	4	98.1	101.8	.	.	.	.	.	.	.
COc1ccccc1NC(=O)C1=C(C)NC(=O)NC1c1cc(C)cs1 (centres undefined)	189.0*[activator]	165.4	27	11	201.5*[activator]	166.9*[activator]	.	1.9	98.8	95.1	95.8	98.6	88.2
CC(=O)N/N=C(\C)c1cccc(NC(=O)c2cccs2)c1	-112.2*	42.6	12	-3	-635.8*	33.8*	.	0.3	100.0	100.0	100.1	102.0	110.3
CCCCOc1ccc(/C=C/C(=O)OCC(=O)NC(=O)NCC(C)C)cc1OCC	103.9	101.5	10	11	101.2	99.5	.	.	.	.	.	.	.
CCOC(=O)c1ccc(S(=O)(=O)N2CCN(S(=O)(=O)CC)CC2)cc1	103.5	71.3	16	6	105.7	99.8	.	.	.	.	.	.	.
COc1ccc(/C=N/N2C(=N)SCC2=O)cc1	?	97.2	.	7	97.9	99.0	.	.	.	.	.	.	.
CCC(C)(C)NC(=O)c1cc(C(=O)OC)cc([N+](=O)[O-])c1	99.6	108.0	30	8	97.4	98.5	.	.	.	.	.	.	.
CCc1nnc(NC(=O)c2cccc(S(=O)(=O)N3CCN(c4ccccc4)CC3)c2)s1	150.4*[activator]	145.4	27	5	139.5	127.0	139.5*	-0.5	102.5	102.5	103.1	104.7	108.4
CCOC(=O)C(C(=O)OCC)C(Nc1ccccc1)c1ccccc1 (centres undefined)	78.7	9.4*	9	6	76.9	73.1	76.9*	-1.8	98.6	95.0	100.1	97.8	89.8
O=C(O)C[C@@H]1C(=O)O[C@@H]2C(COC(=O)c3cc(O)c(O)c(O)c3)O[C@@H](OC(=O)c3cc(O)c(O)c(O)c3)[C@@H](OC(=O)c3cc(O)c(O)c4c3[C@H]1[C@H](O)C(=O)O4)[C@H]2OC(=O)c1cc(O)c(O)c(O)c1 (some centres undefined)	?	42.6	.	6	2.5*	38.1*	.	-0.4	39.0*	-11.7*	38.6*	-0.5*	41.7*
COc1ccc(/C(C)=N/OCC(=O)N2CC3(C)CC2CC(C)(C)C3)cc1 (centres undefined)	276.3*[activator]	-44.8	13	1	303.8*[activator]	281.6*[activator]	.	-0.1	106.8	109.2	113.0	108.6	123.6
CC(=O)c1ccc(NS(=O)(=O)c2ccc(N)cc2)cc1	94.6	69.2	12	15	93.2	92.8	.	.	.	.	.	.	.
O=c1[nH]c2ccccc2nc1C(F)(F)F	?	167.3	.	6	172.7*[activator]	136.9	.	-0.6	93.2	89.0	90.6	93.6	100.9
O=C(N/N=C/c1cc2c3c(c1O)CCCN3CCC2)c1ccccc1O	14.8*	-13.4	9	1	25.0*	42.8*	.	-4.3	88.5	83.6	85.2	86.2	104.0
COC1CCN(C(=O)CC2C(=O)NCCN2CC(C)(C)C)CC1 (centres undefined)	2.1*	5.7*	13	0	10.0*	17.3*	.	3.0	105.5	98.5	107.4	98.7	110.2
CN=C1c2cc3c(Br)c(OC)ccc3n2CCN1C	127.5	153.4	8	16	151.5*[activator]	97.5	.	-0.8	103.8	95.0	105.4	99.4	96.0
NC(=O)COC(=O)c1cc(Cl)cc(Cl)c1N	92.5	97.2	10	9	98.0	99.8	.	.	.	.	.	.	.
COc1ccccc1OCCOCCOc1ccc(C)cc1Br	88.8	21.7*	10	7	88.6	79.6	88.6*	-2.0	101.1	98.4	99.9	101.0	96.5
Cc1ccc(C)n1-c1cccc(N)c1	72.8	54.1	9	12	49.3*	81.7	.	-1.0	100.2	99.5	101.2	96.2	110.4
Cc1ccc(S(=O)(=O)N(C)C)cc1NC(=O)c1cc(C(C)(C)C)nn1Cc1ccccc1	?	100.5	.	6	100.4	100.3	.	.	.	.	.	.	.
CCOP(=O)(OCC)C(Nc1ccc(F)cc1)c1ccccc1 (centres undefined)	.	.	.	.	149.5	.	.	0.8	99.7	93.9	99.2	99.5	93.5
Cc1ccc(-c2ccc(S(=O)(=O)NCC3CCCO3)cc2)cc1 (centres undefined)	100.8	101.4	11	12	102.1	101.8	.	.	.	.	.	.	.
